According to PubChem BioAssay (NCI):
Compounds without any hit were thinned out: in the full panel of roughly 83,000, 20% have a hit.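 Single-dose data. Exposure time 48 hours. Values below 10 considered active.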 Active and inactive are the calls of the source.

system: BT-549 breast; test: NCI-60 one-dose screen, 48 h (100 = growth as untreated, 0 = no growth, -100 = all killed); conditions: 10 µM unless noted

Row | Structure (SMILES) | growth
1 | CCOC(=O)C1CCN(S(=O)(=O)/N=C2/NC(=O)NC2=C(Cl)Cl)CC1 | -9.2% (active)
2 | COc1ccc(-c2cc(-c3nnc(SCC(=O)Nc4ccc(/C(C)=N\O)cc4)o3)c3ccccc3n2)cc1 | 108% (inactive)
3 | COc1ccc(-c2cs/c(=N\N=C\c3ccc(O)cc3O)n2/N=C/c2ccc(O)cc2O)cc1 | -10.4% (active)
4 | CCC1=C[C@H]2CN(CCc3c([nH]c4ccccc34)[C@@](C(=O)OC)(c3cc4c(cc3OC)N(C)[C@H]3[C@@](O)(C(=O)OC)[C@H](OC(C)=O)[C@]5(CC)[C@@H]6C[C@@H]6CN6CC[C@]43[C@@H]65)C2)C1 | 16.1% (inactive)
5 | COCCOCCOCc1n(Cc2ccc3ccccc3n2)c2ccccc2[n+]1Cc1ccc2ccccc2n1 | 9.81% (active)
6 | CCOC(=O)NCCc1nc2c([nH]1)c(=O)n(C)c(=O)n2C | 97.6% (inactive)
7 | COc1ccc(-c2cn(-c3ccc(Cl)cc3)c(=S)[nH]2)cc1OC | 78.6% (inactive)
8 | O=C(Nc1nccs1)c1noc2ccccc12 | 102% (inactive)
9 | CCOC(=O)c1c(C)nc2c(c1N)/C(=C/c1ccccn1)C(=O)N2Cc1ccccc1 | 15.9% (inactive)
10 | COc1ccc(Cl)c([N+](=O)[O-])c1 | 104% (inactive)
11 | Cn1c2ccccc2c2c(OC(=O)c3ccccc3)c3c(nc21)-c1ccccc1C3 | 94% (inactive)
12 | O=[N+]([O-])c1ccc(Oc2ccc(-c3ccccc3)cc2)cc1 | 79.6% (inactive)
13 | CNC(=O)c1cc(Oc2ccc3c(c2)sc2nc(-c4ccc(NC(C)=O)cc4)cn23)ccn1 | 38.3% (inactive)
14 | COc1ccc2nc(-c3ccc(Cl)cc3)cc(-c3nnc(SCC(=O)Nc4ccc(/C(C)=N\O)cc4)o3)c2c1 | 25.4% (inactive)
15 | C#Cc1ccccc1NC(=O)c1sc2nc3c(cc2c1N)CCCCCC3 | 37.3% (inactive)
16 | CN(C)CCCn1c2c(c3cc(-c4cccc(S(N)(=O)=O)c4)ccc3c1=O)C(=O)c1ccccc1-2 | 76.1% (inactive)
17 | Clc1ccc2c(NCCCNC3CCCCC3)ccnc2c1 | 107% (inactive)
18 | O=C(Nc1nc(-c2ccccc2Cl)cs1)c1cc(-c2ccc(Br)cc2)nc2ccccc12 | 70.9% (inactive)
19 | CC[C@H](Nc1ncnc2nc[nH]c12)c1nc2cccc(CC(=O)c3ccc(C(=O)NO)cc3)c2c(=O)n1-c1ccccc1 | 85.8% (inactive)

Row | Structure (SMILES) | growth
20 | CCSc1ccc(C2C(Br)C(=O)N2c2cc(OC)c(OC)c(OC)c2)cc1 (stereo not drawn) | 13.8% (inactive)
21 | C=CCn1c(SCC(=O)Nc2ccc(C(=O)/C=C/c3cc(OC)c(OC)c(OC)c3)cc2)nnc1-c1ccc(Cl)cc1 | 10.4% (inactive)
22 | COC(=O)c1oc2c(C(=O)/C=C/c3ccc(OC)cc3)c(OCCCN3CCCCC3)ccc2c1C | 22.9% (inactive)
23 | C#C[C@@]1(O)[C@@H](CO)O[C@@H](n2cc(Cl)c3c(N)ccnc32)[C@@H]1O | 89.9% (inactive)
24 | CN1CC=C(c2cc(NC(=O)Nc3ccc(Oc4ccnc(NC(=O)C5CC5)c4)c(F)c3)cc(C(F)(F)F)c2)CC1 | -11.2% (active)
25 | C=C(C)[C@@H]1CCC=C2CC[C@]3(C)[C@H](CC[C@@H]4[C@@]5(C)CCCNC(C)(C)[C@@H]5CC[C@]43C)[C@H]21 | 89.2% (inactive)
26 | COc1ccc(C(=O)c2cc(OC)c(C)c(OC)c2)cc1OC(=O)CCl | 15.6% (inactive)
27 | COc1ccc(-c2[nH]c3ccccc3c2C=C(C#N)C#N)cc1 | 45.9% (inactive)
28 | CC(=O)c1cnc(-c2ccccc2)nc1CBr | 70.3% (inactive)
29 | COc1ccc(-c2[nH]c3ccc(OC)cc3c2C=C(C#N)C#N)cc1 | 55.1% (inactive)
30 | NC(N)=NC(N)=Nc1cc2ccccc2c2ccccc12 | 36.1% (inactive)
31 | CCCCCOC(=O)c1ccccc1O | 93.4% (inactive)
32 | COc1cc(C(=O)Nc2cc(OC)c3ccn(C)c3c2)cc2c1C[C@]1(C)CC[C@@H](O)C(C)(C)[C@H]1O2 | 8.8% (active)
33 | CC(=O)c1ccc(NC(=O)CSc2nnc(-c3cc(-c4ccc(Cl)cc4)nc4ccccc34)o2)cc1 | 79.7% (inactive)
34 | CC(=O)c1cc2c(N)c(C(=O)Nc3ccccn3)sc2nc1C | 98.6% (inactive)
35 | FC(F)(F)c1ccc2c(Nc3cccc(C4CC(c5ccccc5)=NN4c4ccc(Cl)cc4)c3)ccnc2c1 (stereo not drawn) | 55.7% (inactive)
36 | O=C1c2ccccc2C(=O)c2c1oc1c2c(=O)[nH]c2ccc(Cl)cc21 | 38% (inactive)
37 | CN(C)CCCn1c2c(c3cc(-c4ccco4)ccc3c1=O)C(=O)c1ccccc1-2 | 83.9% (inactive)
38 | Nc1c(C(=O)Nc2ccccc2)sc2nc3c(cc12)CN(C(=O)OCc1ccccc1)CC3 | 52.1% (inactive)
